Results filed as inconclusive are left out. A number with no mark means an inactive call. Calls of active or inactive are those of the source. Calls come from the whole dose curve; as a rule, active = well fitted inhibition curve with a large enough effect; inconclusive = small, poorly fitted or top-dose-only effect; inactive = flat fitted curve, though single readings scatter.
Potency is the fitted concentration of half-maximal effect.

The nature of the experiment: Cytometry Cell-Based qHTS for Inhibitors of the mTORC1 Signaling Pathway in MEF cells (AID 2668).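 For activity change, negative = inhibition: Tsc2-/- p53-/- mouse embryonic fibroblasts stably re-expressing wild-type Tsc2; percent cells positive for phospho-rpS6 Ser235/236 relative to propidium iodide stain.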 Conditions: mTORC1 pathway readout; series mostly up to 38.3 µM; activity change, negative = inhibition: at the top concentration. From the text:
NIH Molecular Libraries Probe Production Centers Network [MLPCN]
NIH Chemical Genomics Center [NCGC]
Assay Submitter (PI): Blenis, John; Hoffman, Greg; Harvard University
NCGC Assay Overview: The mammalian target of rapamycin (mTOR) is an intracellular serine/threonine kinase Aberrant regulation of mTOR signaling plays a causative role in a number of human diseases, including cancer, benign tumors such as lymphangioleiomyomatosis (LAM) and Tuberous Sclerosis Complex (TSC), and metabolic diseases such as diabetes and obesity. This project aims to identify inhibitors of ribosomal protein S6 (rpS6) phosphorylation. The phosphorylation of rpS6 is a key event downstream of mTOR activation. The assay uses a phospho-specific antibody of phospho-rpS6 to detect inhibitors of mTOR activation. Mutations in the Tsc1 and Tsc2 genes are the underlying genetic lesions responsible for TSC, causing constitutive activation of the mTORC1 pathway and leading to profound effects on cell metabolism. Aberrant metabolism in cancer has recently received significant attention as a target to develop therapeutic agents in the treatment of cancer.1 As Tsc2-/- cells have lost the ability to respond to energy and growth factor deprivation, these cells are unable to properly down regulate cellular biosynthetic processes in response to metabolic stress, and are thus extremely sensitive to glucose deprivation-induced death.2 A central goal of this project is to explore the unique cell survival and metabolic properties of cells with Tsc1 or Tsc2 by screening for compounds that selectively target the Tsc2-/- MEFs by screening both Tsc2-/- and WT MEF cell lines. We hope to better understand these aspects of TSC physiology in order to exploit them for therapeutic benefit.
NCGC Acumen Assay Protocol:
For quantitative high throughput analysis of mTORC1 signaling, we developed a cell-based assay for immuno-fluorescence based detection of rpS6 phosphorylation on the Acumen Explorer that will be used a platform for the primary small molecule screen. Mouse embryonic fibroblasts (MEFs) are cultured in 1536-well plates using DMEM + 10% FBS. Twenty-four hrs after plating, test compounds (solubilized in DMSO) are delivered and incubated with the cells for 24 hrs at 37 degree Celsius. Following the incubation, media with compound is aspirated and the cells are fixed in 4% paraformaldehyde (PFA) containing PBS + 0.2% TX-100. Next, PFA is aspirated, cells are washed two times with PBS plus 0.2% TX-100 and the cells are blocked for 1 hr at room temperature (blocking buffer: LiCOR Blocking Buffer plus 0.2% TX-100). This is followed by aspiration and staining with Alexa-488 conjugated-phospho-rpS6 Ser235/236 antibody for 2 hours at room temperature (Cell Signaling Technology # 4803, 1:50 dilution in blocking buffer). Cells are washed two times with PBS plus 0.2% TX-100, and stained with 10 uM propidium iodide (PI) for 20-25 minutes for cell number measurement (1:500 dilution of Hoescht staining is also added for IN Cell imaging). The plates are scanned on the Acumen Explorer laser scanning instrument (TTP Labtech) using the 488nm laser for simultaneous excitation of the Alexa-488 and PI. The fluorescence emission from the Alexa-488 conjugated rpS6 phospho-235/236 antibody staining is selected using a […] band pass filter. Fluorescence emission from the PI stain is selected using a 575-640 nm band pass filter. The normalized phospho-S6 staining is calculated as the ratio of the integrated Alexa 488 intensity divided by the integrated PI intensity for the single concentration rapamycin control (7.5 nM) and DMSO columns. […] Inhibition of the pathway is defined based on the normalized phospho-S6 intensity in rapamycin treated cells. […]
(In general: Quantitative high-throughput screening tests each substance at several concentrations.)
Consider `CN1CC[C@@]2(C)c3cc(OC(=O)Nc4ccccc4)ccc3N(C)[C@@H]12`, for which the “activity change, negative = inhibition” value is 7.52%.
The same measure, in the same setting: under `CC(N)c1cccc(Cl)c1Cl` (stereo not given) stands -10.1%.
On the same count and under the same terms, under `NC(=O)c1ccc(OCC(O)CN2CC=C(c3ccc(F)cc3)CC2)cc1` (stereo not given) stands -1.97%; under `CCCn1c(=O)c2[nH]c(C3CCCC3)nc2n(CCCOC(=O)c2ccc(S(=O)(=O)F)cc2)c1=O`, 8%; under `CCCN(CCC)CCc1c[nH]c2ccc(C(N)=O)cc12`, -4.68%.
Still for that read-out and setting: in the case of `COc1ccc2c(c1)[C@@]13CCCC[C@H]1[C@@H](C2)NCC3` it was -4.38%; in that of `C=CCN(C1=NCCN1)c1c(Cl)cccc1Cl`, 10.5%.
Take `CCCC[N+]1(C)C2CC(OC(=O)[C@H](CO)c3ccccc3)CC1C1OC12` (stereo not given in full): the “activity change, negative = inhibition” value was 3.82%.
On the same count and under the same terms, in the case of `NCCc1ccc(S(=O)(=O)F)cc1` it was 0.686%; in that of `O=C1C=CC(=O)C=C1`, -1.5%; in that of `C[N+](C)(C)CC#CCOC(=O)Nc1cccc(Cl)c1`, 4.73%.
Turning to `NC(=O)CI`, the “activity change, negative = inhibition” value is -16.8%.
Same read-out and setting: in the case of `Cc1[nH]c2ccc(O)cc2c1CCN` it was 9.76%.
With `COc1ccc2c(c1)/C(=C/c1cnc[nH]1)C(=O)N2`, the Potency is 6.56 µM (active).
With `CC(=O)NBr`, the “activity change, negative = inhibition” value is 3.97%.
Still for that read-out and setting: in the case of `Cc1sc2ccccc2c1CC1=NCCN1` it was 4.22%; in that of `COc1ccc(CNC(=O)/C=C/c2ccc3[nH]cc(CCN(C)C)c3c2)cc1`, 6.07%.
On the same count and under the same terms, under `OCc1cnc[nH]1` stands -15.3%; under `CCCN1CC[C@@H]2c3cc(O)ccc3CC[C@@H]21`, -4.36%; under `C[N+]1(C)CCN(c2ccccc2)CC1`, 4.9%.
The same measure, in the same setting: under `CP(=O)(O)C1=CCNCC1` stands 2.71%; under `O=[N+]([O-])c1ccc2nc(N3CCNCC3)ccc2c1`, -6.79%.
As to `C[N+]1(C)CCOC(O)(c2ccc(-c3ccc(C4(O)C[N+](C)(C)CCO4)cc3)cc2)C1` (stereo not given), the “activity change, negative = inhibition” value is -1.14%.
Take `NCC(O)c1cc(O)c(O)cc1F` (stereo not given): the “activity change, negative = inhibition” value is 5.41%.
Regarding `NCC(CP(=O)(O)O)c1ccc(Cl)cc1` (stereo not given), the “activity change, negative = inhibition” value was -1.72%.
For the compound `N#C/C(=C/c1ccc(O)c(O)c1)C(N)=S`, the “activity change, negative = inhibition” value was 6.42%.
Same read-out and setting: under `CN1CCc2cccc(Cl)c2CC1` stands 0.677%; under `OC1CCCCC1N1CCC(c2ccccc2)CC1` (stereo not given), -6.99%.
Same read-out and setting: under `CCCN(CCC)C1CCc2cccc(O)c2C1` (stereo not given) stands 9.87%; under `NC(Cc1ccc(N(CCCl)CCCl)cc1)C(=O)O` (stereo not given), -3.67%.
As for `CCCN(CCC)[C@@H]1CCc2cccc(O)c2C1`, the “activity change, negative = inhibition” value was -5.01%.
The same measure, in the same setting: in the case of `NC(N)=NOCC[C@H](N)C(=O)O` it was 1.53%.
Turning to `C[N+]1(C)CCc2cc3c(cc2[C@H]1[C@@H]1OC(=O)c2c1ccc1c2OCO1)OCO3`, the “activity change, negative = inhibition” value is -9.77%.
On the same count and under the same terms, under `COC(=O)N1CCN(C(=O)Cc2ccc(Cl)c(Cl)c2)C(CN2CCCC2)C1` (stereo not given) stands 4.29%; under `N[C@@H](CCl)C(=O)O`, 2.48%.
Same read-out and setting: under `C[C@@H]1O[C@@H](O[C@H]2C[C@@H](O)[C@]3(CO)[C@@H]4C(CC[C@]3(O)C2)[C@@]2(O)CC[C@H]([C@@H]3COC(=O)C3)[C@@]2(C)C[C@H]4O)[C@H](O)[C@H](O)[C@H]1O` (stereo not given in full) stands -1.31%.
The same measure, in the same setting: under `N[C@@]1(C(=O)O)CC[C@@H](C(=O)O)C1` stands -1.35%; under `CC(N)Cc1c[nH]c2ccc(O)cc12` (stereo not given), 1.82%; under `NNC(=O)c1ccc(O)cc1`, 9%.
Consider `NC(=O)c1cc(N2CC2)c([N+](=O)[O-])cc1[N+](=O)[O-]`, for which the “activity change, negative = inhibition” value is 1.38%.

Values taken from PubChem BioAssay (NCATS).
